Unmarked numbers belong to inactive results. For some of these results: Entries with a potency or affinity are not part of this list. Active and inactive are the calls of the source. Unless noted, the rule behind the calls is not given here.
Columns and labels:
[1] = antimalarial activity against Dd2 strain (AID 2302;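 active = growth inhibition above 50% at the single 2 µM test dose, taken to imply half-maximal potency below 2 µM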;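 note: 0% = DMSO untreated growth and 100% = chloroquine plus artemisinin killed control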); settings: P. falciparum Dd2 in RBCs, LDH growth readout, 72 h; at 2 µM; stronger effect = higher value
[2] = HepG2 cytotoxicity, primary screen, cytotoxicity control for P. falciparum antimalarial project, cell-based, ATP luminescence (AID 2303;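 active = inhibition above 50%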;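 note: 0% = DMSO wells and 100% = digitonin-killed cells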); settings: HepG2 viability, 24-48 h, at 10 µM, stronger effect = higher value
[3] = target: L-lactate dehydrogenase (Plasmodium falciparum (isolate CDC / Honduras)) (UniProt Q27743); experiment: PfLDH activity inhibition – cell lysate, 3D7 strain, counter-screen for P. falciparum growth inhibition project (AID 2304);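 note: 0% = vehicle and 100% = reference inhibitor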; settings: P. falciparum 3D7 crude extract, LDH APAD/NBT absorbance; at 2 µM; stronger effect = higher value
Chain of L-lactate dehydrogenase (Plasmodium falciparum (isolate CDC / Honduras)) (Q27743 whole entry, looked up): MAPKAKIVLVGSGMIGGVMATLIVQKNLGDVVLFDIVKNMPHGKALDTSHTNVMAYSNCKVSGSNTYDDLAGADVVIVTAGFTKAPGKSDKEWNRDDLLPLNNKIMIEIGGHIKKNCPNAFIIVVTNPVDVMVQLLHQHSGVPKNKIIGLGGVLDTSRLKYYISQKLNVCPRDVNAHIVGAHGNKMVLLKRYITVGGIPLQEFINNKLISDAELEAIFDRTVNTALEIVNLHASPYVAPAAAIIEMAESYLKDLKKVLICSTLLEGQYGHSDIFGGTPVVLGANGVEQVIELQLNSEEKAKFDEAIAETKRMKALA

[4] = inhibition of 3D7 malaria parasite growth – strain 3D7 (AID 2306);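 note: 0% = DMSO wells and 100% = chloroquine plus artemisinin control wells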; settings: P. falciparum 3D7 erythrocytic growth, LDH absorbance, 72 h; at 2 µM; stronger effect = higher value
[5] = target: Calcium-dependent protein kinase 1 (Plasmodium falciparum (isolate 3D7)) (UniProt P62344); experiment: PfCDPK1 kinase inhibitors, biochemical, TCAMS library (AID 1159585; cut-off not given, nearly all actives have IC50 up to about 0.98 µM;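 note: inhibitors leave more ATP so luminescence rises with inhibition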); settings: recombinant PfCDPK1, Kinase-Glo ATP depletion luminescence
Chain of Calcium-dependent protein kinase 1 (Plasmodium falciparum (isolate 3D7)) (P62344 whole entry, looked up): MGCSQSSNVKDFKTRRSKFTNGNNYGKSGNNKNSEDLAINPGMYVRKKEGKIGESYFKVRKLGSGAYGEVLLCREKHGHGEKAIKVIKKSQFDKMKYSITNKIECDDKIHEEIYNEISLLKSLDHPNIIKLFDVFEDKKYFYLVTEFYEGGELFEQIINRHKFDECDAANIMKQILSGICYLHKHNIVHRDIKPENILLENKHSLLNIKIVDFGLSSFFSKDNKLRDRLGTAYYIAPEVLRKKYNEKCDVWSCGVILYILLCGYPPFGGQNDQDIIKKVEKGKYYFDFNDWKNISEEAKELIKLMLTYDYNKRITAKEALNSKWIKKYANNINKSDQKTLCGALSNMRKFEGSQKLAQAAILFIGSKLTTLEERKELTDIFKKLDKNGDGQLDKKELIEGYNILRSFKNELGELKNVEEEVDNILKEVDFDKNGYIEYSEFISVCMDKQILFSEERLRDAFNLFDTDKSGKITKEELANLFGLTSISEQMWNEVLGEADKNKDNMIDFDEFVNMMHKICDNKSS

[6] = target: Plasmodium falciparum protein kinase 6 (PK6, PF3D7_1337100) (UniProt Q8IDW1); experiment: PfPK6 kinase inhibitors, biochemical, TCAMS library (AID 1159586); settings: recombinant PfPK6, Kinase-Glo ATP depletion luminescence
Chain of Plasmodium falciparum protein kinase 6 (PK6, PF3D7_1337100) (Q8IDW1 1-305): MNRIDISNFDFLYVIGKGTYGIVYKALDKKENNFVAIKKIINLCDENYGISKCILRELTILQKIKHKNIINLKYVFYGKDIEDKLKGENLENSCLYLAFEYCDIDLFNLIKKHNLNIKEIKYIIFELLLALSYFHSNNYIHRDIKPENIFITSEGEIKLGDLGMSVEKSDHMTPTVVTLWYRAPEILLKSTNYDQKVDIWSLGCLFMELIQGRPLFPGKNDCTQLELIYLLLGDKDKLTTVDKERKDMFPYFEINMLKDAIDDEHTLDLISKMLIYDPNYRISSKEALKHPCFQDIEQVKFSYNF

[7] = target: Protein kinase 7 (PK7), Plasmodium falciparum 3D7 (PF3D7_0213400) (UniProt Q7YTF7); experiment: inhibition of Plasmodium PK7 catalytic activity – biochemical, TCAMS antimalarial set, Kinase-Glo luminescence (AID 1159587); settings: recombinant PfPK7, Kinase-Glo ATP depletion luminescence
Chain of Protein kinase 7 (PK7), Plasmodium falciparum 3D7 (PF3D7_0213400) (Q7YTF7 1-343): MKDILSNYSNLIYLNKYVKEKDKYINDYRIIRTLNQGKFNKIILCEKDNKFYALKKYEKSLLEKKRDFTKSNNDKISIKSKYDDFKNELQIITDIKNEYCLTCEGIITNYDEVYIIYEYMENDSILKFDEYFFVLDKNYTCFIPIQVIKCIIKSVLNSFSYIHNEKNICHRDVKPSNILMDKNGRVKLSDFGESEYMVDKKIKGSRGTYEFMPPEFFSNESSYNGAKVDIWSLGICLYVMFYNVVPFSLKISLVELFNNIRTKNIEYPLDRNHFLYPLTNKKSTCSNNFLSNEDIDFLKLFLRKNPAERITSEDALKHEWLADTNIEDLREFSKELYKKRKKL

[8] = target: Calcium-dependent protein kinase 4 (Plasmodium falciparum (isolate 3D7)) (UniProt Q8IBS5); experiment: PfCDPK4 kinase inhibitors, biochemical, TCAMS library (AID 1159588; cut-off not given, nearly all actives have IC50 up to about 0.91 µM); settings: recombinant PfCDPK4, Kinase-Glo ATP depletion luminescence
Chain of Calcium-dependent protein kinase 4 (Plasmodium falciparum (isolate 3D7)) (Q8IBS5 whole entry, looked up): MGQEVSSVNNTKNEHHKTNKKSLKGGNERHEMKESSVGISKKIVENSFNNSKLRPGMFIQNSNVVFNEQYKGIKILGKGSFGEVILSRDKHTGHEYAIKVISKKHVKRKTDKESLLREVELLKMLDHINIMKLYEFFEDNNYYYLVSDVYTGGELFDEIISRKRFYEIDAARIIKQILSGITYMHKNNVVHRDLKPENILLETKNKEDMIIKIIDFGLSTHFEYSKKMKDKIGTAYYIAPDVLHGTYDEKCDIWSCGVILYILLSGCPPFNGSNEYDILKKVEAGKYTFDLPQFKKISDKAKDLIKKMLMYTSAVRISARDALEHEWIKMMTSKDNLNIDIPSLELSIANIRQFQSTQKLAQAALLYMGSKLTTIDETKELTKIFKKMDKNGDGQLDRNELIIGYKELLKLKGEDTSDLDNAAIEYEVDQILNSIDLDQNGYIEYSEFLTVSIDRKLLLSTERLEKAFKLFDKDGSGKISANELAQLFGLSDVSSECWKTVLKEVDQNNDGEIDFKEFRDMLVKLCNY

Structure (SMILES)	growth inhibition [1]	inhibition [2]	inhibition [3]	growth inhibition [4]	outcome [5]	outcome [6]	outcome [7]	outcome [8]
COc1ccc(NC(=O)c2cn(-c3ccc(C(C)(C)C)cc3)nc2C)cc1N1CCN(C)CC1	71% (active)	33%	0%	96% (active)	inactive	inactive	inactive	inactive
O=C(/C=C/c1ccc(Cl)c(Cl)c1)NCCCCCN1CCN(C(=O)Nc2ccc(OC(F)F)cc2)CC1	-2%	20%	4%	99% (active)	inactive	inactive	inactive	inactive
CC(C)c1sc(N2CCN(C)CC2)nc1C(=O)Nc1ccc(F)cc1C(F)(F)F	99% (active)	3%	4%	101% (active)	inactive	inactive	inactive	inactive
CCn1cc(C(=O)O)c(=O)c2cc(F)c(N3CCN(S(=O)(=O)c4ccc(N)cc4)CC3)cc21	79% (active)	-2%	4%	90% (active)	inactive	inactive	inactive	inactive
CCOC(=O)c1cccc(NC(=O)Nc2cc(C)nc3ccccc23)c1	90% (active)	14%	0%	100% (active)	inactive	inactive	inactive	inactive
O=C(NC1CCC1)C1CCN(C(c2ccccc2)c2cc(F)cc(F)c2)CC1 (stereo not drawn)	72% (active)	0%	-2%	94% (active)	inactive	inactive	inactive	inactive
COCCn1ccc2c3c(N)nc(N)nc3ccc21	29%	43%	-2%	93% (active)	inactive	inactive	inactive	inactive
C[C@@H]1CN(CCCn2c3ccccc3c3ccc(C(=O)CCCN(C)C)cc32)C[C@H](C)N1	6%	26%	3%	100% (active)	inactive	inactive	inactive	inactive
CC(C)CCN=C(N)Nc1ccc(OCCCOc2ccc(NC(N)=NCCC(C)C)cc2)cc1	95% (active)	0%	-3%	100% (active)	inactive	inactive	inactive	inactive
O=C(NCCCCN1CCC(O)(c2ccc3c(c2)OCO3)CC1)c1ccc(NC(=O)c2ccc(Cl)cc2)cc1	6%	15%	-1%	86% (active)	inactive	inactive	inactive	inactive
NOCCCCOc1ccccc1	2%	12%	-4%	99% (active)	inactive	inactive	inactive	inactive
CCC(C)(C)c1ccc2nc(N)nc(N)c2c1C	82% (active)	62% (active)	1%	91% (active)	inactive	inactive	inactive	inactive
O=S(=O)(NCCN1CCCC1)c1ccc(-c2cccc(CNC3Cc4ccccc4C3)c2)s1	69% (active)	57% (active)	2%	98% (active)	inactive	inactive	inactive	inactive
O=C(Nc1ccc(OC2CCN(Cc3ccco3)CC2)c(Cl)c1)c1ccc2ncccc2c1	40%	-5%	-4%	97% (active)	inactive	inactive	inactive	inactive
Cc1c(CNCCCNc2cc(=O)c3ccccc3[nH]2)sc(C(F)=C(F)F)c1Br	18%	7%	-2%	94% (active)	inactive	inactive	inactive	inactive
N=C(N)c1cccc(-c2cc(-c3cccc(C(=N)N)c3)on2)c1	78% (active)	8%	3%	96% (active)	inactive	inactive	inactive	inactive
CCCCCCn1c2c(c(=N)c3c1CCC3)CCCC2	76% (active)	31%	4%	99% (active)	inactive	inactive	inactive	inactive
COc1cccc(CC(=O)N2CCC(n3c(C)nc4ccc(C)cc43)CC2)c1	99% (active)	1%	-2%	100% (active)	inactive	inactive	inactive	inactive
CCCc1cc(NCc2ccncc2)nc(Nc2ccc(F)cc2)n1	6%	9%	-7%	90% (active)	inactive	inactive	inactive	inactive
COc1cc2cc(-c3nc4ccccc4[nH]3)c(N)nc2cc1OC	100% (active)	91% (active)	1%	100% (active)	inactive	inactive	inactive	inactive
O=C(NCCNc1ccnc(Nc2ccc(F)cc2)n1)Nc1ccccc1F	4%	22%	5%	93% (active)	inactive	inactive	inactive	inactive

Structure (SMILES)	growth inhibition [1]	inhibition [2]	inhibition [3]	growth inhibition [4]	outcome [5]	outcome [6]	outcome [7]	outcome [8]
CCN(CCCN1CCCCC1)c1cc(C)nc(Nc2ccc(C)c(C)c2)n1	60% (active)	30%	-3%	101% (active)	inactive	inactive	inactive	inactive
CC(C)CC(=O)N1CCNC[C@@H]1C(=O)NCc1ccc(Cl)c(Cl)c1	16%	-3%	-3%	99% (active)	inactive	inactive	inactive	inactive
O=C(NC(=S)NCc1ccncc1)c1ccccc1	-3%	-7%	1%	94% (active)	inactive	inactive	inactive	inactive
CC(C)c1cc(Oc2c(I)cc(CCNCc3ccccc3)cc2I)ccc1O	54% (active)	42%	4%	95% (active)	inactive	inactive	inactive	inactive
Cc1cc(N[C@@H](Cc2ccccc2)C(=O)NCCOc2ccccc2)nc(NCCc2ccc(F)cc2)n1	86% (active)	5%	1%	99% (active)	inactive	inactive	inactive	inactive
COc1ccc2nccc([C@@H](O)CN3CCC(NC(=O)c4ccc(Cl)c(OC)c4)CC3)c2c1	28%	26%	5%	87% (active)	inactive	inactive	inactive	inactive
CC(=O)Nc1ccc(S(=O)(=O)Nc2ccc(Nc3nc(C)cc(N4CCCCC4)n3)cc2)cc1	54% (active)	23%	0%	89% (active)	inactive	inactive	inactive	inactive
COC(=O)C(c1ccc(NC(=O)[C@H](CC(C)C)NC(=O)OC(C)(C)C)cc1)c1ccc(NC(=O)[C@H](CC(C)C)NC(=O)OC(C)(C)C)cc1	42%	0%	2%	94% (active)	inactive	inactive	inactive	inactive
CN(C)CCNCc1nc(-c2ccc3c(Nc4ccc(Cl)cc4F)ccnc3c2)cs1	100% (active)	-2%	-9%	101% (active)	inactive	inactive	inactive	inactive
O=C(NCc1ccc(C(=O)NC2CCCCC2)cc1)c1ccc(O)c(-c2ccc(Cl)c(Cl)c2)c1	-4%	5%	-6%	93% (active)	inactive	inactive	inactive	inactive
c1cc(CNCc2ccc3c(c2)OCO3)cc(-c2cccc(CNc3ccc4ncccc4c3)c2)c1	27%	18%	-4%	98% (active)	inactive	inactive	inactive	inactive
O=C(Nc1ccccc1)c1ccc(-c2cc3ccncc3cc2OC2CCNCC2)s1	8%	-1%	-2%	100% (active)	inactive	inactive	inactive	inactive
Clc1ccc(-c2ccc(CNCCCN3CCCC3)cc2)cc1	21%	47%	-5%	91% (active)	inactive	inactive	inactive	inactive
CN1CCCc2cc(NC(=O)c3cc(-c4ccc(Cl)cc4)cs3)ccc2C1	34%	15%	4%	100% (active)	inactive	inactive	inactive	inactive
CC(C)c1ccc(NC(=O)c2ccc(CN3CCCN(Cc4cccc(Cl)c4)CC3)cc2)cc1	12%	45%	5%	90% (active)	inactive	inactive	inactive	inactive
C#CCOc1ccccc1CN1CCC(N2CCc3cc(NC(=O)c4cc(C)on4)ccc32)C1 (stereo not drawn)	94% (active)	16%	-2%	95% (active)	inactive	inactive	inactive	inactive
CCOc1cc(C)ccc1C1CCN(CCCCNC(=O)c2ccc(-c3ccc(Cl)cn3)cc2)CC1	8%	19%	-6%	94% (active)	inactive	inactive	inactive	inactive
COc1ccc(CN2CCC(CNCCc3ccccc3Cl)CC2)cc1	17%	36%	-9%	87% (active)	inactive	inactive	inactive	inactive
COc1cccc(Nc2nc(C)cc(NC3CCCC3)n2)c1	79% (active)	41%	1%	101% (active)	inactive	inactive	inactive	inactive
CCCCCCc1ncc(-c2cc3cc(O)c(-c4ccccc4)cc3oc2=O)s1	63% (active)	4%	-8%	90% (active)	inactive	inactive	inactive	inactive
